Data: the supplement of paper PMC8773631
Counter-ions that a name gives are not always drawn. ± gives the uncertainty stated by the source.

Tested on: NCC-MFS5-C1
Assay: cell viability relative to DMSO control; higher = less growth inhibition
Conditions: 10 µM; treatment time: 3 days
Protocol: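 NCC-MFS5-C1 myxofibrosarcoma cells (1x10^4 per well, 384-well) were treated on day 2 with 10 µM of each drug. On day 5, viability was read by CCK-8 absorbance at 450 nm and normalised to the DMSO control (%), n = 2.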

Row | SMILES | cell viability [%]
1 | CN(C)C/C=C/C(=O)Nc1cc2c(Nc3ccc(F)c(Cl)c3)ncnc2cc1O[C@H]1CCOC1 [Afatinib (BIBW2992)] | 9.65 ± 4.3
2 | Cc1ccc(NC(=O)c2ccc(CN3CC[C@H](N(C)C)C3)c(C(F)(F)F)c2)cc1Nc1nccc(-c2cncnc2)n1 [Bafetinib (INNO-406)] | 2.79 ± 1.9
3 | Nc1cccc2c1CN(C1CCC(=O)NC1=O)C2=O (stereo unspecified) [Lenalidomide] | 105 ± 4.7
4 | C=CC(=O)N1CCC[C@@H](n2nc(-c3ccc(Oc4ccccc4)cc3)c3c(N)ncnc32)C1 | 79.2 ± 0.35
5 | COc1cc(N2CCC(N3CCN(C)CC3)CC2)ccc1Nc1ncc(Cl)c(Nc2ccccc2S(=O)(=O)C(C)C)n1 | 52.7 ± 1.8
6 | C#Cc1cccc(Nc2ncnc3cc(OCCOC)c(OCCOC)cc23)c1 [Erlotinib HCl (OSI-744)] | 81.6 ± 1
7 | O=C1NC(=O)[C@@H](c2cn3c4c(cccc24)CCC3)[C@@H]1c1c[nH]c2ccccc12 [Tivantinib (ARQ 197)] | 48.3 ± 1.5
8 | S=C(NCc1ccc2c(c1)OCO2)N1CCN(c2ncnc3c2oc2ccccc23)CC1 [Amuvatinib (MP-470)] | 86.1 ± 9
9 | CCc1c2c(nc3ccc(OC(=O)N4CCC(N5CCCCC5)CC4)cc13)-c1cc3c(c(=O)n1C2)COC(=O)[C@]3(O)CC [Irinotecan HCl Trihydrate] | 64.1 ± 2.3
10 | COC(=O)N[C@H](C(=O)N[C@@H](Cc1ccccc1)[C@@H](O)CN(Cc1ccc(-c2ccccn2)cc1)NC(=O)[C@@H](NC(=O)OC)C(C)(C)C)C(C)(C)C [Atazanavir Sulfate] | 67.8 ± 13
11 | Cc1c2oc3c(C)ccc(C(=O)N[C@@H]4C(=O)N[C@H](C(C)C)C(=O)N5CCC[C@H]5C(=O)N(C)CC(=O)N(C)[C@@H](C(C)C)C(=O)O[C@@H]4C)c3nc-2c(C(=O)N[C@@H]2C(=O)N[C@H](C(C)C)C(=O)N3CCC[C@H]3C(=O)N(C)CC(=O)N(C)[C@@H](C(C)C)C(=O)O[C@@H]2C)c(N)c1=O [Actinomycin D] | 40.2 ± 2.1
12 | CCN1CCN(Cc2ccc(Nc3ncc(F)c(-c4cc(F)c5nc(C)n(C(C)C)c5c4)n3)nc2)CC1 [Abemaciclib mesylate] | 84.2 ± 9
13 | Cc1ccc(-c2cc(C(F)(F)F)nn2-c2ccc(S(N)(=O)=O)cc2)cc1 [Celecoxib] | 72.1 ± 10
14 | COC(=O)C1=C(C#N)NC(C)=C(C(=O)OC(C)C)C1c1cccc([N+](=O)[O-])c1 (stereo unspecified) [Nilvadipine] | 86 ± 4.2
15 | CCCCNC(=O)NS(=O)(=O)c1ccc(C)cc1 [Tolbutamide] | 82.5 ± 3.6
16 | Cc1ccc(S(=O)(=O)Nc2nc3ccccc3nc2Nc2ccc3nsnc3c2)cc1 [XL147 analog] | 84.5 ± 6
17 | FC(F)(F)c1ccc(CNc2ccc(Cc3c[nH]c4ncc(Cl)cc34)cn2)cn1 [Pexidartinib (PLX3397)] | 72.5 ± 5.8
18 | C[C@]1(O)C[C@@H](c2nc(-c3ccc4ccc(-c5ccccc5)nc4c3)c3c(N)nccn32)C1 [Linsitinib (OSI-906)] | 57 ± 0.57
19 | Nc1[nH]cnc2ncnc1-2 [Adenine HCl] | 98.1 ± 6.5
20 | C[C@@H](CN1CC(=O)NC(=O)C1)N1CC(=O)NC(=O)C1 [Dexrazoxane] | 122.6 ± 1.1
21 | Cc1ccc(Nc2nccc(N(C)c3ccc4c(C)n(C)nc4c3)n2)cc1S(N)(=O)=O | 61 ± 11
22 | O=C(/C=C/c1cccc(S(=O)(=O)Nc2ccccc2)c1)NO [Belinostat (PXD101)] | 26.9 ± 0.53
23 | Nc1ncn([C@H]2C[C@H](O)[C@@H](CO)O2)c(=O)n1 [Decitabine] | 134 ± 7.4
24 | COc1ccc(/C=C/C(=O)Nc2ccccc2C(=O)O)cc1OC [Tranilast] | 80.2 ± 2.5
25 | CN(CCOc1ccc(CC2SC(=O)NC2=O)cc1)c1ccccn1 (stereo unspecified) [Rosiglitazone] | 88.53 ± 0.85
26 | CC(C)c1nc(CN(C)C(=O)N[C@@H](CCN2CCOCC2)C(=O)N[C@H](CC[C@H](Cc2ccccc2)NC(=O)OCc2cncs2)Cc2ccccc2)cs1 [Cobicistat (GS-9350)] | 61.5 ± 0.43
